Source: PubChem BioAssay AID624483 (NMMLSC, 2012)
The campaign covered roughly 360,000 compounds. About 11,000 (3.1%) were called active. Inconclusive results (about 2%) are left out. No stated cut-off is given here; in the data, active means fluorescence intensity above about 16000; inconclusive means no clear call, values can overlap the other calls; inactive means below that. The full list was thinned out, with actives kept by preference.

Assay: compound fluorescence in toxin protease inhibitor counterscreen, primary screen, artefact control for toxin protease inhibitor project, biochemical, multiplex microsphere, HTS (AID 624483)
Conditions: compound autofluorescence counterscreen, microsphere flow cytometry; stronger effect = higher value
In the case of `O=C(/C=C/[C@H]1O[C@@H](n2ccc(=O)[nH]c2=O)[C@H](O)[C@@H]1O)NCc1ccccn1`, the fluorescence intensity is reported as 4540 (inactive). In the case of `COc1ccc(C(=O)NC2(C(F)(F)F)NC(=O)N(CCCc3ccccc3)C2=O)c(OC)c1OC` (stereo not given), the fluorescence intensity is reported as 8270 (inactive). For `COCCCn1cc(CN2CC(N(C)C)CS2(=O)=O)nn1` (stereo not given), the fluorescence intensity was 4380 (inactive). With `Nc1ncnc2c1ncn2[C@@H]1O[C@H](C(=O)NS(=O)(=O)c2c(Cl)nc3sccn23)[C@@H](O)[C@H]1O` the fluorescence intensity was 3980 (inactive). With `O=C(NCCc1ccccc1)c1cccc(NC(=O)c2ccccc2)c1` the fluorescence intensity was 3070 (inactive). For `COc1ccc(C2C(C#N)=C(N)Oc3n[nH]c(C)c32)cc1CN1CCN(c2ccc(F)cc2)CC1` (stereo not given), the fluorescence intensity was 24200 (active). With `Cc1noc(C)c1S(=O)(=O)N(C)C[C@H]1OCCCC[C@@H](C)Oc2ccc(NC(=O)CCCN(C)C)cc2C(=O)N([C@H](C)CO)C[C@@H]1C` the fluorescence intensity was 3820 (inactive). For `CCn1c(O)c(N=NC(=O)c2cccc(S(=O)(=O)N3CCCCC3)c2)c2ccccc21`, the fluorescence intensity was 2120 (inactive). With `CCOc1cc(-c2nc3cc(C)ccn3c2NCC2CCCO2)ccc1O` (stereo not given) the fluorescence intensity was 4290 (inactive). With `CCc1nc2c(OCc3ccc(C(=O)OC)cc3)cccn2c1N(C)C(=O)C(C)C` the fluorescence intensity was 3990 (inactive). For `CCC(=O)N(Cc1ccccc1)c1ccccn1`, the fluorescence intensity was 20800 (active). With `C=CCn1c(SCC(=O)c2ccc(Br)cc2)nnc1C(C)NC(=O)Cc1ccc(OC)cc1` (stereo not given) the fluorescence intensity was 23200 (active). In the case of `Oc1c(Cl)cc(Cl)cc1/C=N/c1ncn[nH]1`, the fluorescence intensity is reported as 4010 (inactive). With `CNc1nnc(-c2ccco2)s1` the fluorescence intensity was 4180 (inactive). With `COc1ccc(OC)c(NC(=O)CC(Cc2ccccc2OC)C(=O)O)c1` (stereo not given) the fluorescence intensity was 21100 (active). With `Cc1cc(Nc2ccc(C(=O)N3CCCCC3)cc2)c2cccc(C)c2n1` the fluorescence intensity was 3660 (inactive). In the case of `CC(C)Oc1ccc(CN2CCC2(C)C(=O)NCc2ccc(C(F)(F)F)cc2)cc1` (stereo not given), the fluorescence intensity is reported as 4110 (inactive). With `Cc1ccc(S(=O)(=O)NCCNC(C)c2ccc(Br)cc2)cc1` (stereo not given) the fluorescence intensity was 3800 (inactive). For `Cc1ccc(C(=O)Nc2nnc(-c3ccncc3)s2)o1`, the fluorescence intensity was 20300 (active). In the case of `CCOc1cccc(OCCCOc2cccc3cccnc23)c1`, the fluorescence intensity is reported as 2100 (inactive). For `CC(=O)NC(c1ccccc1)c1nc(-c2cccc(C(C)C)c2)cs1` (stereo not given), the fluorescence intensity was 3400 (inactive). In the case of `CC(C)C(C)NC(=O)COc1ncnc2ccccc12` (stereo not given), the fluorescence intensity is reported as 2080 (inactive). For `O=C(NC1CCCC1)c1ccc(Br)s1`, the fluorescence intensity was 17100 (active). With `CCCCc1ccc(S(=O)(=O)NC(=O)C2(C)CCN2C(=O)c2ccccc2)cc1` (stereo not given) the fluorescence intensity was 3420 (inactive). With `Cc1occc1C(=O)NC1CCCN(Cc2ccc(CC(C)C)cc2)C1` (stereo not given) the fluorescence intensity was 7560 (inactive). With `CCOC(=O)C1=CN(Cc2ccc(Br)cc2)S(=O)(=O)N(C)C1C` (stereo not given) the fluorescence intensity was 2790 (inactive). With `O=C(CC(=O)c1cccnc1)c1ccccc1` the fluorescence intensity was 3800 (inactive). In the case of `CC(C)CNS(=O)(=O)c1ccc(CCC(=O)NCc2ccc(Cl)cc2)cc1`, the fluorescence intensity is reported as 3570 (inactive). In the case of `CCOC(=O)N1CCN(C(=O)C[C@@H]2C[C@@]3(C(=O)OC)CCCCC=C3N(CCC3=CCCCC3)C2=O)CC1`, the fluorescence intensity is reported as 5780 (inactive). For `COc1cccc(N2CCN(C3CC(=O)N(c4ccc(Cl)cc4)C3=O)CC2)c1` (stereo not given), the fluorescence intensity was 2900 (inactive). With `CC(C)(C)SCCSC1=CC(=O)CC(c2ccccc2)C1` (stereo not given) the fluorescence intensity was 3630 (inactive). With `Brc1ccc(C2CC(c3ccccc3)=Nc3ccccc3N2)cc1` (stereo not given) the fluorescence intensity was 2950 (inactive). For `CCc1nc2c(OCc3ccc(F)c(F)c3)cccn2c1N(C)C(=O)c1ccco1`, the fluorescence intensity was 3900 (inactive). In the case of `CCCOc1ccc(/C(O)=C2/C(=O)C(=O)N(CCN(C)C)C2c2ccc(OC)c(OC)c2)cc1` (stereo not given), the fluorescence intensity is reported as 4510 (inactive). With `CC(=O)c1cccc(NC(=S)N2CCCC2)c1` the fluorescence intensity was 4420 (inactive). In the case of `COc1ccc(CC(N)c2csc(NC(=O)Cc3ccccc3)n2)cc1` (stereo not given), the fluorescence intensity is reported as 3080 (inactive). In the case of `CCn1c(CSCc2c(Cl)cccc2Cl)n[nH]c1=S`, the fluorescence intensity is reported as 5080 (inactive). In the case of `CCOC(=O)C1=CCC(c2ccc(F)cc2)N(S(=O)(=O)c2ccc(C)cc2)C1` (stereo not given), the fluorescence intensity is reported as 6000 (inactive). For `CCN(c1ccccc1)S(=O)(=O)c1ccc(N)cc1`, the fluorescence intensity was 5250 (inactive). For `Cc1ccc(CCN2CC(C(=O)NCCc3ccccc3)CC2=O)cc1` (stereo not given), the fluorescence intensity was 5840 (inactive). In the case of `O=C(CN(CC1CCCO1)C(=O)CNS(=O)(=O)c1ccccc1)NCc1ccccc1` (stereo not given), the fluorescence intensity is reported as 4900 (inactive). With `c1cnn(-c2cc(N3CCOCC3)ncn2)c1` the fluorescence intensity was 17000 (active). For `COC(=O)c1ccc2nc(-c3ccccc3)c(Cc3ccc(OC)cc3C)n2c1`, the fluorescence intensity was 7120 (inactive). In the case of `Cn1sc(=O)c2cc(S(=O)(=O)NC3CC3)ccc21`, the fluorescence intensity is reported as 3800 (inactive). In the case of `CCCCOCCCNC(=O)C[C@@H]1C[C@@]2(C(=O)OC)CCCCC=C2N(CCC2=CCCCC2)C1=O`, the fluorescence intensity is reported as 6000 (inactive).
